Test results taken from PubChem BioAssay (NCI).
The panel holds about 83,000 compounds, 20% with a hit somewhere; the sample as a whole holds those more often.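 Interpretation: 100, growth as untreated; towards 0, rising growth inhibition; 0, no net growth; 0 to -100, cell death. Compounds scoring below 10 were considered active.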 Unmarked numbers belong to inactive results. The source made the active and inactive calls.

Key:
Test in all cases: NCI-60 one-dose screen, 48 h (100 = growth as untreated, 0 = no growth, -100 = all killed)
Conditions in all cases: 10 µM unless noted
SR leukemia = system: SR leukemia
RPMI-8226 leukemia = system: RPMI-8226 leukemia
OVCAR-8 ovarian = system: OVCAR-8 ovarian
OVCAR-5 ovarian = system: OVCAR-5 ovarian
OVCAR-4 ovarian = system: OVCAR-4 ovarian
SK-OV-3 ovarian = system: SK-OV-3 ovarian
IGROV1 ovarian = system: IGROV1 ovarian
OVCAR-3 ovarian = system: OVCAR-3 ovarian
HS 578T breast = system: HS 578T breast
NCI/ADR-RES ovarian = system: NCI/ADR-RES ovarian
T-47D breast = system: T-47D breast
BT-549 breast = system: BT-549 breast
MDA-MB-435 melanoma = system: MDA-MB-435 melanoma
SW-620 colon = system: SW-620 colon
MCF7 breast = system: MCF7 breast
HCT-116 colon = system: HCT-116 colon
HCC-2998 colon = system: HCC-2998 colon
KM12 colon = system: KM12 colon

| SMILES | growth (SR leukemia) | growth (RPMI-8226 leukemia) | growth (OVCAR-8 ovarian) | growth (OVCAR-5 ovarian) | growth (OVCAR-4 ovarian) | growth (SK-OV-3 ovarian) | growth (IGROV1 ovarian) | growth (OVCAR-3 ovarian) | growth (HS 578T breast) | growth (NCI/ADR-RES ovarian) | growth (T-47D breast) | growth (BT-549 breast) | growth (MDA-MB-435 melanoma) | growth (SW-620 colon) | growth (MCF7 breast) | growth (HCT-116 colon) | growth (HCC-2998 colon) | growth (KM12 colon) |
| --- | --- | --- | --- | --- | --- | --- | --- | --- | --- | --- | --- | --- | --- | --- | --- | --- | --- | --- |
| C=C[C@@H]1C[C@H](O)Cc2c(C)cc(C)cc2N1 | 82.8% | 84.7% | 98.5% | 89.3% | 108% | 106% | 109% | 112% | 99.9% | 97.1% | 103% | 96.4% | 99.3% | 99.9% | 93.1% | 99.9% | 94.2% | 105% |
| S=c1[nH]nc(-c2cc3ccc2CCc2ccc(cc2)CC3)n1C1CC1 | 109% | 106% | 107% | 99.1% | 89.4% | 113% | 101% | 108% | 101% | 103% | 97.7% | 107% | 97.3% | 99.8% | 90.5% | 92.3% | 115% | 99.6% |
| Cc1cc(N/N=C/c2nc(-c3ccc(Br)cc3)oc2C)c2cc(Br)ccc2n1 | 2.16% (active) | -9.38% (active) | 12% | 95.6% | -83.5% (active) | 105% | 78.8% | -13.4% (active) | 85.5% | 35% | 89.8% | 93.1% | -11.2% (active) | -46.5% (active) | -78.7% (active) | 16.1% | 94.7% | 60.2% |
| O=C(/C=C\c1cccc([N+](=O)[O-])c1)/C=C/c1cccc([N+](=O)[O-])c1 | 44.2% | -6.63% (active) | 80.7% | 90.1% | 95.5% | 95.5% | 52.2% | 67.5% | 90.6% | 91.7% | 97.9% | 88.9% | 36.7% | 18.9% | 19% | -31.2% (active) | 97% | -7.25% (active) |
| COc1ccc(C2NN=C3c4ccccc4CCC32)cc1 (stereo unspecified) | 3.17% (active) | 21.7% | 80.4% | 90.5% | 71.4% | 77% | 16.8% | 37.6% | 62.3% | 29.9% | 35.3% | 67.4% | -15.7% (active) | 29.9% | 5.11% (active) | 64.4% | 67.3% | 26.3% |
| COc1ccc(-c2nc(-c3nc4cc(C)c(C)cc4[nH]3)cc3c2[nH]c2ccccc23)cc1 | -43.7% (active) | -26.3% (active) | 36.9% | 77.6% | 60.6% | 109% | 66.9% | -4% (active) | 56.9% | 41.7% | 52.1% | 70.9% | 49.2% | 77.3% | 39.1% | 18.1% | 16.6% | 44.2% |
| O=C(c1ccccc1)C1OC1c1ccc([N+](=O)[O-])cc1 (stereo unspecified) | 33.6% | 55.9% | 68.9% | 102% | 59.9% | 97.3% | 53.4% | 59.7% | 88.8% | 57.9% | 52.6% | 68.5% | 39% | 9.23% (active) | 64.1% | 13.7% | 115% | 62.6% |
| COc1ccc(-c2nc(N3CCCC3=O)sc2Br)cc1OC | 88.9% | 109% | 103% | 99.2% | 98.2% | 115% | 113% | 111% | 100% | 104% | 89.2% | 93.2% | 93.5% | 102% | 96.9% | 97.4% | 108% | 92.7% |
| COc1cc(/C=C/C(=O)/C=C/c2cc(OC)c3c(c2)OCO3)cc2c1OCO2 | 33.6% | -10.5% (active) | 95.4% | 107% | 104% | 86.6% | 90.3% | 34.6% | 103% | 91.2% | 88.6% | 84.3% | -21.2% (active) | 11.5% | 19.8% | -93.9% (active) | 14.6% | -17.1% (active) |
| Cc1nc2cncc(C#Cc3cncc(C(=O)Nc4ccc(CN5CCN(C)CC5)c(C(F)(F)F)c4)c3)c2nc1C | 19.7% | 8.79% (active) | 24.6% | 10.5% | 13.7% | -26.8% (active) | -5.34% (active) | 25.9% | -9.83% (active) | 18.5% | 26.6% | 37.6% | -1.99% (active) | 1.45% (active) | 19% | 5.45% (active) | 30.7% | 3.08% (active) |
| O=C(O)COc1ccc(-c2cssc2=S)cc1 | 54.8% | 113% | 101% | 98.7% | 103% | 108% | 112% | 122% | 105% | 108% | 95.5% | 116% | 102% | 107% | 93.2% | 109% | 125% | 109% |
| CCCCCc1cc[n+](CC(=O)c2ccc([N+](=O)[O-])cc2)cc1 | 73.2% | 45.1% | 77% | 109% | 26.3% | 93.9% | 110% | 58.8% | 106% | 110% | 56.7% | 77% | 68.2% | 49% | 43% | 21.2% | 58.1% | 50% |
| C=C(C)[C@@H]1CC[C@]2(C(=O)O)CC[C@]3(C)[C@H](CC[C@@H]4[C@@]5(C)C[C@@H](CC#Cc6ccc(C(F)(F)F)cc6)[C@H](O)C(C)(C)[C@@H]5CC[C@]43C)[C@@H]12 | 15.6% | 9.12% (active) | 3.74% (active) | 52% | 1.55% (active) | 36.2% | 19.5% | -3.44% (active) | 24.1% | 76.1% | 19% | 36.7% | -31.8% (active) | 15% | 8.54% (active) | 11.4% | 18.2% | 15.3% |
| CC(=O)Oc1csc(N(C(C)=O)c2cccc(C(F)(F)F)c2)n1 | 107% | 75.8% | 94.1% | 96.2% | 89.4% | 99.6% | 98.4% | 103% | 93% | 104% | 87.7% | -89.8% (active) | 98.1% | 98.7% | 90.8% | 86.6% | 108% | 99.3% |
| COc1cc(C2NN=C3c4ccccc4CCC32)cc(OC)c1OC (stereo unspecified) | 61.1% | 5.35% (active) | 70.3% | 95.8% | 71.1% | 69% | 26.1% | 71.2% | 71.4% | 79.4% | 39.3% | 103% | 96.9% | 93.9% | 42.7% | 74.8% | 110% | 80.4% |
| O=C1C2(c3ccccc3)C(c3ccccc3)=C(c3ccccc3)C1(c1ccccc1)C1CC=CC12 (stereo unspecified) | 101% | 50.2% | 87.5% | 97.9% | 69.5% | 96.3% | 86.9% | 89.5% | 106% | 90.3% | 68.3% | 99.4% | 92.9% | 93.8% | 82.8% | 76% | 87.7% | 80% |
| NC1=C(/C(N)=N/O)C(c2ccccc2)c2ccc3ccccc3c2O1 (stereo unspecified) | 34.9% | 19.1% | 17.2% | 29.6% | 47.5% | 55.2% | 29% | -3.21% (active) | 13.4% | -1.33% (active) | 54.5% | 28% | -56.2% (active) | 23% | 9.02% (active) | 6.57% (active) | 11.8% | 11.1% |
